Experimental data from the supplement of paper PMC4840960.
± gives the standard deviation of the averaged measurements.

These compounds were tested on E18 rat cortical neuron-glia co-culture (assay: fiber score / MBP score (myelination specific beyond OL differentiation) (ratio); higher = more myelination-specific MBP alignment). Details: 1 µM; treatment time: 8 days (DIV5-DIV13).
In short: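 Reported values are fiber score (continuous MBP fiber length per Olig2+ nucleus) divided by MBP score (thresholded MBP area × intensity per Olig2+ nucleus). They come from primary E18 rat cortical co-cultures treated with library compounds at 1 or 5 µM in myelination medium from DIV5 to DIV13, then fixed in 4 % paraformaldehyde, immunostained for MBP and Olig2 with DAPI, and analysed over four 10X fields per well in duplicate wells.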

In order of falling “fiber score / MBP score” value:
1. CCOC(=O)C1=C(C)NC(C)=C(C(=O)OC)C1c1cccc(Cl)c1Cl (stereo not given) [Felodipine]  1.27
2. COc1cc(C)c(/C=C/C(C)=C/C=C/C(C)=C/C(=O)O)c(C)c1C [Acitretin]  1.04
3. C[C@@H](O)[C@H]1C(=O)N2C(C(=O)O)=C(S[C@@H]3CN[C@H](C(=O)N(C)C)C3)[C@H](C)[C@H]12 [Meropenem]  0.99
4. COc1cc(N)c(Cl)cc1C(=O)NC1CCN(CCCOc2ccc(F)cc2)CC1OC (stereo not given) [Cisapride]  0.935
5. CCCCNC(=O)NS(=O)(=O)c1ccc(C)cc1 [Tolbutamide]  0.923
6. CC(C)C[C@H](NC(=O)[C@@H](O)[C@H](N)Cc1ccccc1)C(=O)O [Ubenimex]  0.92
7. Clc1ccccc1C(c1ccccc1)(c1ccccc1)n1ccnc1 [Clotrimazole]  0.906
8. CO[C@@]1(NC(=O)Cc2cccs2)C(=O)N2C(C(=O)O)=C(COC(N)=O)CS[C@@H]21 [Cefoxitin]  0.901
9. Nc1ccn([C@H]2CC[C@@H](CO)O2)c(=O)n1 [Zalcitabine]  0.888
10. CCCCC(=O)N(Cc1ccc(-c2ccccc2-c2nnn[nH]2)cc1)[C@H](C(=O)O)C(C)C [Valsartan]  0.885
11. CCOC(=O)[C@H](CCc1ccccc1)N[C@@H](C)C(=O)N1Cc2ccccc2C[C@H]1C(=O)O [Quinapril]  0.878
12. NC(N)=Nc1nc(CSCC/C(N)=N/S(N)(=O)=O)cs1 [Famotidine]  0.875
13. CCOC(=O)N1CCC(=C2c3ccc(Cl)cc3CCc3cccnc32)CC1 [Loratadine]  0.832
14. COc1ccc2cc([C@H](C)C(=O)O)ccc2c1 [Naproxen]  0.831
15. C[C@H]1C[C@H]2[C@@H]3CCC4=CC(=O)C=C[C@]4(C)[C@@]3(Cl)[C@@H](O)C[C@]2(C)[C@@]1(O)C(=O)CO [Beclomethasone]  0.828 ± 0.36
16. CC(C)C(=O)Nc1ccc([N+](=O)[O-])c(C(F)(F)F)c1 [Flutamide]  0.826
17. COCCCOc1ccnc(C[S+]([O-])c2nc3ccccc3[nH]2)c1C (stereo not given) [Rabeprazole]  0.82
18. CN(C)CCCN1c2ccccc2CCc2ccccc21 [Imipramine]  0.817
19. CN1CC(=O)N2[C@H](c3ccc4c(c3)OCO4)c3[nH]c4ccccc4c3C[C@@H]2C1=O [Tadalafil]  0.799
20. CCOC(=O)OC(C)OC1=C(C(=O)Nc2ccccn2)N(C)S(=O)(=O)c2ccccc21 (stereo not given) [Ampiroxicam]  0.796
21. CO[C@H]1/C=C/O[C@@]2(C)Oc3c(C)c(O)c4c(O)c(c5c(nc6cc(C)ccn65)c4c3C2=O)NC(=O)/C(C)=C\C=C\[C@H](C)[C@H](O)[C@@H](C)[C@@H](O)[C@@H](C)[C@H](OC(C)=O)[C@@H]1C [Rifaximin]  0.779
22. CC(COc1ccccc1)N(CCCl)Cc1ccccc1 (stereo not given) [Phenoxybenzamine]  0.774
23. COc1ccc(CC2c3cc(OC)c(OC)cc3CC[N+]2(C)CCC(=O)OCCCCCOC(=O)CC[N+]2(C)CCc3cc(OC)c(OC)cc3C2Cc2ccc(OC)c(OC)c2)cc1OC (stereo not given) [Atracurium]  0.771
24. COc1nc(C)nc(Cl)c1NC1=NCCN1 [Moxonidine]  0.758
25. CCCCN1CCCCC1C(=O)Nc1c(C)cccc1C (stereo not given) [Bupivacaine]  0.752
26. CC(C)[C@H](N)C(=O)OCCOCn1cnc2c(=O)nc(N)[nH]c21 [Valaciclovir]  0.731
27. CCN(CC)C(=O)C1(c2ccccc2)CC1CN (stereo not given) [Milnacipran]  0.697
28. O=[N+]([O-])c1cccc2cn[nH]c12 [7-Nitroindazole]  0.691
29. COc1cc(/C=C/c2ccc(O)cc2)cc(OC)c1 [Pterostilbene]  0.637
30. C#C[C@]1(O)CC[C@H]2[C@@H]3CCc4cc(O)ccc4[C@H]3CC[C@@]21C [Ethinyl Estradiol]  0.608
31. CC(=O)O[C@]1(C(C)=O)CC[C@H]2[C@@H]3C=C(C)C4=CC(=O)CC[C@]4(C)[C@H]3CC[C@@]21C [Megestrol acetate]  0.588
32. COc1cc(-c2ccc(=O)[nH]n2)ccc1OC(F)F [Zardaverine]  0.581
33. Nc1nc2c(ncn2COCCO)c(=O)[nH]1 [Acyclovir]  0.568
34. CN1CCN(C2=Nc3ccccc3Oc3ccc(Cl)cc32)CC1 [Loxapine]  0.561
35. CC(=O)OCC(=O)[C@@]1(O)CC[C@H]2[C@@H]3C[C@H](C)C4=CC(=O)C=C[C@]4(C)[C@H]3[C@@H](O)C[C@@]21C [Methylprednisolone acetate]  0.468
